From PubChem
MCF10A rereplic: induces DNA re-replication in MCF 10a normal breast cells. Potency, µM (top dose mostly 46.1 µM), without a hit: at the highest dose activity, positive = re-replication, most hits filed as activators. AID 624296. hit rate 2.9% among 350,000. MCF 10A DNA re-replication, Hoechst nuclear intensity, 48 h; further: % of control where 0% means no effect; nearly all actives have a fitted effect of over 50% in size
KB-V1 cytotox: KB-V1 MDR subline cytotoxicity; Potency, µM (doses to about 46.1 µM), usual class: cytotoxic; AID 1347076; hit rate 3.4% among 400,000; KB-V1 MDR cells viability, CellTiter-Glo, 72 h; further: on the % scale 0 is the no-effect control and ±100 the full control effect; nearly all actives have a fitted effect of over 60% in size
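Cytotoxicity toward P-gp-expressing KB-V1 cells was determined as loss of CellTiter-Glo luminescence after 72 h at 37 degrees C. Compounds were tested in quantitative HTS format across a concentration range, with curves fitted to normalized data.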
SW480 rerep: induces DNA re-replication in SW480 colon adenocarcinoma cells; SW480 DNA re-replication, Hoechst DNA content imaging, 48 h; Potency, µM (series often up to 46.1 µM), for inactives: at the highest dose re-replication activation, hits mostly activators; hit rate 1.8% among 340,000; AID 624297; further: % of control where 0% means no effect; nearly all actives have a fitted effect of over 55% in size
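Hoechst fluorescence of nuclei (405 nm excitation, 500-530 nm emission) measured by plate-scanning imager after 48 hr compound exposure at 37 C; re-replication scored as increased number of nuclei with elevated intensity.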
ELG1 DNA repair: ELG1-dependent DNA repair inhibition; Potency, µM (titrated, usually from 46.1 µM), without a hit: top-dose activity change, negative = inhibition, hits mostly inhibitors; hit rate 2.3% among 330,000; HEK293T ELG1-luciferase reporter, luminescence, 16 h; DNA damage induced by 5-fluorouridine; further: on the % scale 0 is the no-effect control and ±100 the full control effect; nearly all actives have a fitted effect of over 55% in size
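Step one: seed 2,000 cells per well. Step two: pin-transfer compound or DMSO alongside 5-fluorouridine. Step three: incubate 16 hr, 37 °C, 5% CO2. Step four: add ONE-Glo, wait 30 min, read luminescence.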
KB-3-1 tox: kills parental KB-3-1 adenocarcinoma cells; hit rate 1.4% among 400,000; KB-3-1 viability, CellTiter-Glo ATP luminescence, 72 h; AID 1347075; Potency, µM (series often up to 46.1 µM), usual class: cytotoxic; further: on the % scale 0 is the no-effect control and ±100 the full control effect; nearly all actives have a fitted effect of over 60% in size
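Parental KB-3-1 adenocarcinoma cells in phenol-red-free DMEM with 10% FBS were pin-treated with compounds at several concentrations, incubated 72 h at 37 °C, and viability read by CellTiter-Glo luminescence; concentration-effect curves were fitted after normalization.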
An asterisk follows results filed as active; i = inactive; ? = inconclusive; · = not tested or not shown; ! = a repeat was not active; [ ] = dose if it differs, or a comment. Most compounds without a hit are left out; they make up all but 8.1% or so of the library. The call rests on the fitted dose curve; in most records, active means well fitted curve in the direction sought with a large enough effect; inconclusive means small, poorly fitted or top-dose-only effect, or another doubt; inactive means no such curve, though single readings can be large; an effect the other way counts as inactive or inconclusive. Potency means the concentration at half of the fitted maximal effect.

SMILES | MCF10A rereplic | KB-V1 cytotox | SW480 rerep | ELG1 DNA repair | KB-3-1 tox
Cc1ccc(-c2nc(C#N)c(NCc3cccc4c3OCO4)o2)cc1 | 16µM* | i | ? | ? | i
Cc1ccc(S(=O)(=O)C=CS(=O)(=O)c2ccc(C)cc2)cc1 | · | i | · | · | ?
COc1cc(C(=O)NCCC(=O)NC2CCCCC2)cc(OC)c1OC | 0% | i | 10% | 0% | i
CCN(CC)CCNC(=S)Nc1ccc2nc(N3CCN(C)CC3)cc(C)c2c1 | ? | i | ? | 2% | i
O=C1NC[C@H](CCCCN2CCN(Cc3ccccc3)C(=O)C2=O)N(CCC2CCCCC2)C1=O | · | ? | · | · | i
Cc1cc(O)c(N=Cc2cc3c(cc2[N+](=O)[O-])OCO3)cc1C | 16µM* | i | ? | · | i
c1csc(-c2csc3ncnc(NCCCN4CCOCC4)c23)c1 | 0% | 3.3µM* | -1% | ? | ?
O=[N+]([O-])c1ccc(O)c(-c2cc(C(F)(F)F)nc(-c3ccccc3)n2)c1 | ? | ? | 15% | ? | 1.5µM*
O=C(CN1CCN(Cc2ccccc2)CC1)N/N=C/c1ccc(Br)s1 | 7% | i | -15% | 9.2µM* | i
COc1cc(OC)cc(C(=O)N/N=C/c2ccc(OC)c(COc3ccc(F)cc3)c2)c1 | 5.8µM* | 10µM* | 5.8µM* | -14% | ?
Cc1ccc(S(=O)(=O)c2ccc([N+](=O)[O-])cn2)cc1 | ? | 9.2µM* | 8% | -1% | 6.5µM*
NNC(=O)c1csc(COc2cc(Cl)cc(Cl)c2)n1 | ? | i | 12% | 0% | ?
COc1ccc(C(C(=O)NC(C)(C)C)N(Cc2cccs2)C(=O)CCC(=O)Nc2cc(C)on2)cc1 (stereo not given) | ? | i | 13% | ? | i
Cc1cc(C)c(C(=O)/C=C/c2cccc3ccccc23)c(=O)[nH]1 | 16µM* | 8.2µM* | 23µM* | 15µM* | 6.5µM*
O=C(Nc1cccc2ncccc12)c1cc([N+](=O)[O-])ccc1Cl | ? | ? | ? | ? | 18µM*
Cc1nn(-c2ccccc2)c(Cl)c1/C=C(\C#N)C(=O)NC(C)C | 23µM* | i | ? | ? | ?
Cn1c(SCC(=O)Nc2ccc(N3CCOCC3)c(Cl)c2)nnc1C(O)c1ccccc1 (stereo not given) | 15% | i | -13% | 21% | i
COCCNC(=O)C1CCCN(C(=O)c2sc(-c3ccccc3)nc2C)CC1 (stereo not given) | · | i | · | · | i
Cc1c(C(C)NC(=O)c2cc(COc3cccc4cnccc34)on2)cnn1C (stereo not given) | 3% | ? | -15% | 3.7µM* | 21µM*
COc1ccccc1N1CCN(c2ncc(C(=O)N3CCN(c4cccc(Cl)c4)CC3)c3ccccc23)CC1 | 16% | i | ? | 5.2µM* | i
CCN(CC)C(=O)c1ccc2nc(-c3ccccc3)c(-c3ccccc3)nc2c1 | 8% | 4.1µM* | 1% | ? | ?
O=C1c2ccccc2C(=O)N1CCCCSc1nc2ccccc2c(=O)n1CCCN1CCOCC1 | 27% | ? | 8% | 21µM* | ?
N#Cc1cc2cc3c(cc2nc1N1CCCCC1)OCCO3 | ? | i | ? | ? | i
CCOc1ccc(S(=O)(=O)NCc2ccncc2)cc1 | 7% | 0.65µM* | 0% | ? | 0.82µM*
CC(C)(C)CC(C)(C)c1ccc(O)c(Cc2ccc(Cl)cc2Cl)c1 | 30µM*! | ? | 3% | · | ?
SMILES | MCF10A rereplic | KB-V1 cytotox | SW480 rerep | ELG1 DNA repair | KB-3-1 tox
CCCCC(=O)NC(c1ccc(N(C)C)cc1)c1ccc2cccnc2c1O (stereo not given) | ? | ? | ? | -1% | ?
Cc1ccc(S(=O)(=O)NNC(=O)c2cc(C)cs2)cc1 | 0% | i | -9% | -5% | i
N#CC1(C#N)OC12CCS(=O)(=O)c1ccccc12 (stereo not given) | -6% | i | -7% | · | i
CCC(C)(C)NC(=O)C(c1ccccc1F)N(Cc1ccco1)C(=O)c1csnn1 (stereo not given) | 11% | 18µM* | 1% | 13% | i
CCOc1ccc(NC(=O)NCCCN2CCCC2)cc1 | 0% | i | 0% | 2% | i
O=C(Nc1ccc(Cl)cc1C(=O)NCCN1CCOCC1)c1ccco1 | 10% | i | -2% | 2% | i
CCC1=NN(C(=O)COc2ccccc2C)C(O)(c2ccncc2)C1 (stereo not given) | -4% | i | -11% | 2% | i
Cc1c(P(=S)(c2ccccc2)c2ccccc2)[n+]2ccccc2n1C/C=C/c1ccccc1 | · | i | · | · | 10µM*
Cc1cccc(NC(=O)Cc2csc(COc3cccc(C)c3)n2)c1 | · | i | · | · | i
COc1ccc(C(=O)OCC(=O)Nc2ccc3c(c2)OCCO3)c(OC)c1 | 8% | i | 0% | 0% | ?
Cc1ccccc1OCC(=O)N/N=C/c1ccc([N+](=O)[O-])o1 | 23µM* | i | 1.2µM* | ? | i
CC1(c2ccc3c(c2)OCO3)NC(=O)N(CC(=O)Nc2ccccc2[N+](=O)[O-])C1=O (stereo not given) | -1% | 15µM* | -2% | -2% | i
O=C(Nc1nc(-c2ccc(Cl)cc2)cs1)NC1CCCCC1 | ? | 13µM* | · | ? | ?
N#Cc1nc(-c2ccc(OCc3ccccc3)cc2)oc1NCc1cccnc1 | -6% | i | 0% | ? | i
C=CCNC(=S)NNC(=O)c1cccn(Cc2ccc(Cl)cc2Cl)c1=O | 5% | 23µM* | -13% | -19% | i
CS/C(=N\S(=O)(=O)c1cccs1)Nc1ccc(Cl)cc1 | 4% | i | 1% | 0% | i
Cc1ccc(C(=O)Nc2sc3c(c2C(=O)NCc2ccco2)CCCC3)cc1 | ? | i | 20% | ? | i
CNC1=C(N(C(C)=O)c2ccc(Br)cc2)C(=O)c2ccccc2C1=O | 0.58µM* | ? | 8.2µM* | 3.7µM* | ?
COc1ccc(S(=O)(=O)N2Cc3ccccc3CC2C(=O)Nc2ccc(C)cc2C)cc1OC (stereo not given) | · | i | · | · | i
c1ccc2c(c1)nc(N1CCOCC1)c1ccccc12 | -2% | i | -5% | 4% | i
